Measurements taken from PubChem BioAssay (NCATS).
Where “and” joins values, the source holds several entries; their conditions need not be identical. Identical values can stand only once. Results filed as inconclusive are left out. Calls of active or inactive are those of the source. The call rests on the fitted dose curve; in most records, active means well fitted curve in the direction sought with a large enough effect; inconclusive means small, poorly fitted or top-dose-only effect, or another doubt; inactive means no such curve, though single readings can be large; an effect the other way counts as inactive or inconclusive. Peptide text beside a SMILES is read from it.

How the values were obtained:
[1] = biological target: Cellular tumor antigen p53 (Homo sapiens) (UniProt P04637); assay: Primary qHTS for small molecule compounds that upregulate eGFP-tagged delta133p53alpha (in N-terminal) cells. (AID 2060322); conditions: NCI-H358 eGFP-delta133p53alpha fluorescence, 24 h; activation: active compounds read high;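 further: cells pre-induced with doxycycline then dosed without doxycycline; series mostly up to about 56 µM; 0% = DMSO vehicle and 100% = reference activator; nearly all actives have a fitted effect of over 75% in size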
Cellular tumor antigen p53 (Homo sapiens), sequence (P04637 whole entry, looked up): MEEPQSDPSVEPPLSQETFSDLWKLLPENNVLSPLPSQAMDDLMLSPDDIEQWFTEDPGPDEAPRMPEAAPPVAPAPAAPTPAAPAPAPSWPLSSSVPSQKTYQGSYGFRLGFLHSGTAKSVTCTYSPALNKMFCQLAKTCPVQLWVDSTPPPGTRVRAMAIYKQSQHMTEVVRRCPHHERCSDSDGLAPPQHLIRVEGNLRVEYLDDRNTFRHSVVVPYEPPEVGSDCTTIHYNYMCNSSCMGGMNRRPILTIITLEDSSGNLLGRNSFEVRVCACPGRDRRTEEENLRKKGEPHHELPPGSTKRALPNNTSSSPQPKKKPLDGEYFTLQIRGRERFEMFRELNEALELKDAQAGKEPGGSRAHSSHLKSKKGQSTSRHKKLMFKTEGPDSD
How it was run: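 NCI-H358 cells pre-induced 24 h with 10 ng/ml doxycycline for eGFP-delta133p53alpha, plated dox-free and exposed 24 h at 37C to titrated compounds. Fixed, Hoechst-stained; gated GFP peak intensity by laser scanning cytometry, normalized to DMSO (0%) and 57.5 uM 5-azacytidine (100%).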

[2] = biological target: Aldehyde dehydrogenase, mitochondrial (Homo sapiens) (UniProt P05091); assay: qHTS for Inhibitors of the Aldehyde Dehydrogenase Family (ALDH2) Primary screen (AID 2061308);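 further: plate controls were vehicle for no effect and reference inhibitor for full effect; nearly all actives have a fitted effect of over 55% in size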
[3] = biological target: Retinaldehyde dehydrogenase 3 (Homo sapiens) (UniProt P47895); assay: qHTS for Inhibitors of the Aldehyde Dehydrogenase Family (ALDH1A3) Primary screen (AID 2061315);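 further: plate controls were DMSO vehicle for no effect and reference inhibitor for full effect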

O=C(/C=C/c1ccc(O)cc1)OCC1=CC2OC(=O)C3=CO[C@@H](O[C@@H]4O[C@H](CO)[C@@H](O)[C@H](O)[C@H]4O)[C@H]1[C@@H]32 (some centres undefined)
inactive: activation [1] 0% | Potency [2] | Potency [3]

COc1cc(C)c(C(=O)NC2C(C)OC(OC3CCC(C)C4C3C=C(C)C3/C(C)=C\CC/C(C)=C/C5(C)C=C(C(=O)O)C(C)CC56OC(=O)/C(=C(\O)C34C)C6=O)C(O)C2(C)O)c(O)c1 (centres undefined)
inactive: activation [1] 3.82% | Potency [2] | Potency [3]

C=C1C2CCC3C(CCC4[C@@]3(C)CCC[C@@]4(C)C(=O)O)(C2)[C@@H]1OC(=O)/C(C)=C\C (some centres undefined)
inactive: activation [1] -8.93% | Potency [2] | Potency [3]

C[C@@H]1O[C@@H](O[C@@H]2[C@@H](O)[C@H](O[C@@H]3[C@@H](O)[C@@H](O)[C@H](O[C@H]4[C@H](OC(=O)[C@]56CCC(C)(C)C[C@H]5C5=CCC7[C@@]8(C)C[C@H](O)[C@H](O[C@@H]9O[C@H](C(=O)O)[C@@H](O)[C@H](O)[C@H]9O)[C@@](C)(CO)C8[C@H](O)C[C@@]7(C)[C@]5(C)C[C@H]6O)O[C@@H](CO)[C@@H]4O)O[C@H]3C)OC[C@H]2O)[C@H](O)[C@H](O)[C@H]1O (some centres undefined)
inactive: activation [1] 12.2% | activity change, negative = inhibition [2] 4.77% [at 11.2 µM] | activity change, negative = inhibition [3] -9.03% [at 11.2 µM]

CC1(C(=O)O)CCCC2(C)C3CC4C5CC3(CCC12)CC45C (centres undefined)
inactive: activation [1] 17.9% | Potency [2] | Potency [3]

C=C(C(=O)O)C1CC(OC(=O)CC(C)CC)C2(C)CCCC(=C)C2C1 (centres undefined)
inactive: activation [1] -13% | Potency [2] | Potency [3]

COc1ccc(C(=O)O[C@H]2CC(C)=CC[C@@]3(C)[C@@H](OC(C)=O)C[C@@](O)(C(C)C)[C@H]23)cc1
inactive: activation [1] 1.79% | Potency [2] | Potency [3]

CC(=O)NC(Cc1ccccc1)C(=O)NC(C(=O)O)C(C)C (stereo not drawn) (Ac-Phe-Val-OH; configuration not given here)
inactive: activation [1] 0% | Potency [2] | Potency [3]

OC[C@H]1O[C@@H](OC(CCCCc2ccc(O)cc2)CCc2ccc(O)cc2)[C@H](O[C@@H]2OC[C@](O)(CO)[C@H]2O)[C@@H](O)[C@@H]1O (some centres undefined)
inactive: activation [1] -24.4% | Potency [2] | Potency [3]

C/C(=C\CCC(C)C1=CCC2(C)OC3=C(CC12)C(=O)C(O)CC3)CO (centres undefined)
inactive: activation [1] 25.2% | Potency [2] | Potency [3]

CN1[C@@H]2CC[C@H]1CC(OC(=O)c1c[nH]c3ccccc13)C2 (some centres undefined)
inactive: activation [1] -6.21% and -7.16% | Potency [2] | Potency [3]

C[C@]1(O)CC[C@@H]2C(C(=O)O)=CO[C@@H](O[C@@H]3O[C@H](CO)[C@@H](O)[C@H](O)[C@H]3O)[C@@H]21
inactive: activation [1] -11.5% | Potency [2] | Potency [3]

COC(=O)[C@H](O)[C@H]1C(C)(C)[C@H](OC(=O)C(C)C)[C@@]2(O)C(=O)[C@]1(C)C1CC[C@]3(C)C(CC(=O)O[C@H]3c3ccoc3)[C@]13O[C@@H]32 (some centres undefined)
inactive: activation [1] 6.11% | Potency [2] | Potency [3]

CC1(C)CC2=C3C=CC4C5(C)CCC(O)C(C)(C)C5CCC4(C)C3(C)CCC2(C)C(O)C1 (centres undefined)
inactive: activation [1] -8.04% | Potency [2] | Potency [3]

C[C@@H]1CCO[C@H]2Cn3cc(C(=O)NCc4ccc(F)cc4F)c(=O)c(O)c3C(=O)N12
inactive: activation [1] 32.3% | Potency [2] | Potency [3]

CCOC(=O)N1CCC(N2CCC[C@@H](NC(=O)c3ccccc3C)C2)CC1
inactive: activation [1] -2.86% | Potency [2] | Potency [3]

CC1(C)CC[C@]2(C(=O)O)[C@H](O)C[C@]3(C)C(=CCC4[C@@]5(C)CC[C@H](O[C@@H]6O[C@H](CO[C@@H]7OC[C@H](O)[C@H](O)[C@H]7O[C@@H]7OC[C@H](O)[C@H](O)[C@H]7O)[C@@H](O)[C@H](O)[C@H]6O)C(C)(C)C5CC[C@]43C)[C@@H]2C1 (some centres undefined)
inactive: activation [1] -4.46% | Potency [2] | Potency [3]

C=C1C2(C)CC3C4(C)OC(C5OC56C4=CC(=O)OC6(C)C)C3(C)C13C(=O)OC(C)C3(O)C2=O (centres undefined)
inactive: activation [1] -9.92% | Potency [2] | Potency [3]

O=C(Nc1ccccc1-c1cn2c(CN3CCNCC3)csc2n1)c1ccc2ccccc2n1
inactive: activation [1] 11% | Potency [2] | Potency [3]

C[C@@H]1CCC2C(C)(C)[C@H](O)CC[C@]2(C)[C@@]12Cc1c(O)cc3c(c1O2)CNC3=O (some centres undefined)
inactive: activation [1] -20.6% | Potency [2] | Potency [3]

C=C1C(=O)O[C@@H]2[C@H]1CCC(C)=C(CCC(=O)O)[C@@]2(C)O
inactive: activation [1] -18.3% | Potency [2] | Potency [3]

C=C1CCC2C(C)(C)CC(O)CC2(C)C1CCC(C)CCOC(=O)CCC(=O)O (centres undefined)
inactive: activation [1] 17.6% | Potency [2] | Potency [3]

COc1cc(NS(=O)(=O)c2ccc(N)cc2)nc(C)n1
inactive: activation [1] -15.9% | Potency [2] | Potency [3]
